Data taken from PubChem BioAssay (EPA / NIEHS).
Values joined by “and” are separate entries in the source; they are usually repeats but may differ in a detail not shown here. Equal values may be shown once. More than one record can exist for a structure, and the calls need not agree. Active and inactive are the calls of the source. Rule for the calls: active = hit-call score of the fitted dose curve at least 0.9, where 1 is the maximum; inactive = score below 0.9.

Key:
Conditions in all cases: mRNA level, 48 h; actives raise or lower the signal
[1] = read-out: Hypoxia-inducible factor 1-alpha (Homo sapiens) (UniProt Q16665); test: LTEA_HepaRG_HIF1A: Life Technologies and Expression Analysis (LTEA) Assay for Hypoxia-inducible factor 1 (HIF1A) Trancription factor using HepaRG (AID 2283503)
Method in brief: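 Gain- or loss-of-signal HIF1A mRNA changes are fitted against a DMSO baseline. HepaRG cultures receive eight concentrations, highest 100 uM, for 48 h in serum-free induction medium with 0.5% DMSO.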

[2] = read-out: 3-Hydroxy-3-Methylglutaryl-CoA Synthase 2 (HMGCS2), HMGCS2 (gene 3158); test: LTEA_HepaRG_HMGCS2: Life Technologies and Expression Analysis (LTEA) Assay for 3-Hydroxy-3-Methylglutaryl-CoA Synthase 2 (HMGCS2) using HepaRG (AID 2283504)
Method in brief: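 Readout is HMGCS2 transcript by qRT-PCR, housekeeping-normalised (ACTB/GAPDH/POLR2A) and fitted bidirectionally against 0.5% DMSO. Differentiated HepaRG cells received chemicals 48 h, duplicate wells, eight half-log concentrations topping at 100 uM.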

[3] = read-out: HGF (gene 3082); test: LTEA_HepaRG_HGF: Life Technologies and Expression Analysis (LTEA) Assay for Hepatocyte Growth Facto (HGF) using HepaRG (AID 2283505)
Method in brief: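 HGF transcript was quantified by TaqMan qRT-PCR against three housekeeping genes after 48 h treatment of HepaRG cells. Exposure ran in duplicate over eight half-log steps topping at 100 uM in 0.5% DMSO vehicle.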

[4] = read-out: Insulin Like Growth Factor 1 (IGF1), IGF1 (gene 3479); test: LTEA_HepaRG_IGF1: Life Technologies and Expression Analysis (LTEA) Assay for Insulin Like Growth Factor 1 (IGF1) using HepaRG (AID 2283506)
Method in brief: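 qRT-PCR readout of IGF1 mRNA, normalized to three housekeeping genes, after 48 h chemical exposure of HepaRG cells. Concentrations: 8-point half-log series, top 100 uM, 0.5% DMSO vehicle. Gain or loss fitted against DMSO baseline.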

[5] = read-out: Intercellular Adhesion Molecule 1 (ICAM1), ICAM1 (gene 3383); test: LTEA_HepaRG_ICAM1: Life Technologies and Expression Analysis (LTEA) Assay for Intercellular Adhesion Molecule 1 (ICAM1) using HepaRG (AID 2283507)
Method in brief: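 ICAM1 transcript levels measured by qRT-PCR, normalized to three housekeeping genes (ACTB, GAPDH, POLR2A), after 48 h chemical exposure of HepaRG cells. Duplicate eight-point half-log series from 100 uM in 0.5% DMSO; gain or loss fitted against vehicle.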

[6] = read-out: Insulin-like growth factor-binding protein 1 (IGFBP1), IGFBP1 (gene 3484); test: LTEA_HepaRG_IGFBP1: Life Technologies and Expression Analysis (LTEA) Assay for Insulin-like growth factor-binding protein 1 (IGFBP1) using HepaRG (AID 2283508)
Method in brief: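 Read-out is qRT-PCR transcript level normalized to three housekeeping genes, fitted in both directions against 0.5% DMSO. Differentiated HepaRG cells received eight half-log concentrations (top 100 uM) in duplicate for 48 h in serum-free induction medium.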

[7] = read-out: Interleukin 6 (IL6), IL6 (gene 3569); test: LTEA_HepaRG_IL6: Life Technologies and Expression Analysis (LTEA) Assay for Interleukin 6 (IL6) using HepaRG (AID 2283509)
Method in brief: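 qRT-PCR read-out of IL6 transcript, normalized to three housekeeping genes, after 48 h chemical exposure of HepaRG cells; 8-point half-log series, top 100 uM, 0.5% DMSO vehicle. Bidirectional curve fitting against DMSO baseline.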

[8] = read-out: Interleukin 6 Receptor (IL6R), IL6R (gene 3570); test: LTEA_HepaRG_IL6R: Life Technologies and Expression Analysis (LTEA) Assay for Interleukin 6 Receptor (IL6R) using HepaRG (AID 2283510)
Method in brief: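 HepaRG, 48 h exposure, 8-pt half-log series, top 100 uM, 0.5% DMSO vehicle, duplicates. Read-out: TaqMan qRT-PCR of IL6R transcript, housekeeping-gene normalized. Gain or loss fitted relative to DMSO baseline.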

[9] = read-out: Potassium channel subfamily K member 1 (KCNK1), KCNK1 (gene 3775); test: LTEA_HepaRG_KCNK1: Life Technologies and Expression Analysis (LTEA) Assay for Potassium channel subfamily K member 1 (KCNK1) using HepaRG (AID 2283511)
Method in brief: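 HepaRG, 48 h exposure, 8-pt half-log series top 100 uM, 0.5% DMSO vehicle, duplicates. Readout: KCNK1 transcript by qRT-PCR (Fluidigm array), housekeeping-normalized; bidirectional curve fit relative to DMSO baseline.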

[10] = read-out: Keratin 19 (KRT19), KRT19 (gene 3880); test: LTEA_HepaRG_KRT19: Life Technologies and Expression Analysis (LTEA) Assay for Keratin 19 (KRT19) using HepaRG (AID 2283512)
Method in brief: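 KRT19 transcript measured by TaqMan qRT-PCR, referenced to three housekeeping genes, after HepaRG cells received test chemicals for 48 h. Eight half-log concentrations, top 100 uM, 0.5% DMSO vehicle; increases and decreases both fitted.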

[11] = read-out: JUN Transcription Factor, JUN (gene 3725); test: LTEA_HepaRG_JUN: Life Technologies and Expression Analysis (LTEA) Assay for JUN Transcription Factor using HepaRG (AID 2283513)
Method in brief: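 HepaRG, 48 h exposure, 8-pt half-log series top 100 uM, 0.5% DMSO, duplicate. JUN mRNA by qRT-PCR (Fluidigm), housekeeping-normalized (ACTB/GAPDH/POLR2A); bidirectional curve fit vs DMSO baseline.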

[12] = read-out: Lipase C (LIPC), LIPC (gene 3990); test: LTEA_HepaRG_LIPC: Life Technologies and Expression Analysis (LTEA) Assay for Lipase C (LIPC) using HepaRG (AID 2283514)
Method in brief: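 HepaRG, 48 h exposure, 8-pt half-log series from 100 uM in 0.5% DMSO, duplicates. Readout: LIPC mRNA by Fluidigm qRT-PCR, housekeeping-normalized (ACTB/GAPDH/POLR2A). Gain or loss fitted bidirectionally against DMSO baseline.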

[13] = read-out: Lipoprotein lipase (LPL), LPL (gene 4023); test: LTEA_HepaRG_LPL: Life Technologies and Expression Analysis (LTEA) Assay for Lipoprotein lipase (LPL) using HepaRG (AID 2283515)
Method in brief: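 HepaRG, 48 h exposure, 8-pt half-log dilutions from 100 uM, 0.5% DMSO vehicle, duplicates; qRT-PCR (Fluidigm array) of LPL mRNA vs housekeeping genes; bidirectional curve fit relative to DMSO baseline.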

[14] = read-out: MicroRNA 122 (MIR122), gene 406906; test: LTEA_HepaRG_MIR122: Life Technologies and Expression Analysis (LTEA) Assay for MicroRNA 122 (MIR122) using HepaRG (AID 2283516); note: the transcript read is the microRNA miR-122
Method in brief: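 qRT-PCR read-out (TaqMan, Fluidigm array), normalized to three housekeeping genes; HepaRG cells dosed 48 h at 8 concentrations up to 100 uM in 0.5% DMSO, duplicate; gain or loss fitted against DMSO baseline.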

[15] = read-out: matrix metalloproteinase-10 (MMP10), MMP10 (gene 4319); test: LTEA_HepaRG_MMP10: Life Technologies and Expression Analysis (LTEA) Assay for matrix metalloproteinase-10 (MMP10) using HepaRG (AID 2283517)
Method in brief: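 Transcript levels come from Fluidigm qRT-PCR normalized to three housekeeping genes, with curves fitted bidirectionally against 0.5% DMSO. Human HepaRG cells were dosed for 48 hours at concentrations up to 100 uM.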

[16] = read-out: MYC, MYC (gene 4609); test: LTEA_HepaRG_MYC: Life Technologies and Expression Analysis (LTEA) Assay for MYC using HepaRG (AID 2283518)
Method in brief: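 MYC transcript changes, up or down relative to 0.5% DMSO, from TaqMan qRT-PCR normalized to three housekeeping genes. Human HepaRG cultures received chemicals for 48 h at eight half-log concentrations up to 100 uM, in duplicate.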

[17] = read-out: matrix metalloproteinase-3 (MMP3), MMP3 (gene 4314); test: LTEA_HepaRG_MMP3: Life Technologies and Expression Analysis (LTEA) Assay for matrix metalloproteinase-3 (MMP3) using HepaRG (AID 2283519)
Method in brief: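 qRT-PCR read-out of MMP3 mRNA (normalised to three housekeeping genes) in HepaRG liver cells after 48 h chemical exposure; 8-point half-log series, top 100 uM, 0.5% DMSO vehicle. Bidirectional curve fitting against DMSO baseline.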

[18] = read-out: Paternally Expressed 10 (PEG10), PEG10 (gene 23089); test: LTEA_HepaRG_PEG10: Life Technologies and Expression Analysis (LTEA) Assay for Paternally Expressed 10 (PEG10) using HepaRG (AID 2283520);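 for AC50: PEG10 transcript by qRT-PCR normalised to ACTB GAPDH and POLR2A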
Method in brief: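 qRT-PCR read-out: PEG10 mRNA normalised to three housekeeping genes, fitted bidirectionally against 0.5% DMSO vehicle. HepaRG cells received test chemicals for 48 h in serum-free induction medium, 8 points, top 100 uM, half-log steps.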

[19] = read-out: Nuclear factor NF-kappa-B p105 subunit (Homo sapiens) (UniProt P19838); test: LTEA_HepaRG_NFKB1: Life Technologies and Expression Analysis (LTEA) Assay for Nuclear Factor Kappa B Subunit 1 (NFKB1) using HepaRG (AID 2283521);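 note: differentiated human HepaRG liver cells in serum-free induction medium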
Method in brief: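 NFKB1 transcript was measured by TaqMan qRT-PCR on Fluidigm arrays, normalised to three housekeeping genes and fitted in both directions against 0.5% DMSO. HepaRG cells were dosed in duplicate for 48 h in serum-free induction medium, eight half-log steps from 100 uM.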

[20] = read-out: Protein phosphatase 2A (PPP2R4), PTPA (gene 5524); test: LTEA_HepaRG_PPP2R4: Life Technologies and Expression Analysis (LTEA) Assay for Protein phosphatase 2A (PPP2R4) using HepaRG (AID 2283522)
Method in brief: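 HepaRG, 48 h exposure, 8-pt half-log series from 100 uM, 0.5% DMSO vehicle, duplicates. Readout: PPP2R4 mRNA, Fluidigm qRT-PCR, housekeeping-normalized. Bidirectional curve fit vs DMSO baseline.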

Measured: AC50

Sequence of Nuclear factor NF-kappa-B p105 subunit (Homo sapiens) (P19838 whole entry, looked up): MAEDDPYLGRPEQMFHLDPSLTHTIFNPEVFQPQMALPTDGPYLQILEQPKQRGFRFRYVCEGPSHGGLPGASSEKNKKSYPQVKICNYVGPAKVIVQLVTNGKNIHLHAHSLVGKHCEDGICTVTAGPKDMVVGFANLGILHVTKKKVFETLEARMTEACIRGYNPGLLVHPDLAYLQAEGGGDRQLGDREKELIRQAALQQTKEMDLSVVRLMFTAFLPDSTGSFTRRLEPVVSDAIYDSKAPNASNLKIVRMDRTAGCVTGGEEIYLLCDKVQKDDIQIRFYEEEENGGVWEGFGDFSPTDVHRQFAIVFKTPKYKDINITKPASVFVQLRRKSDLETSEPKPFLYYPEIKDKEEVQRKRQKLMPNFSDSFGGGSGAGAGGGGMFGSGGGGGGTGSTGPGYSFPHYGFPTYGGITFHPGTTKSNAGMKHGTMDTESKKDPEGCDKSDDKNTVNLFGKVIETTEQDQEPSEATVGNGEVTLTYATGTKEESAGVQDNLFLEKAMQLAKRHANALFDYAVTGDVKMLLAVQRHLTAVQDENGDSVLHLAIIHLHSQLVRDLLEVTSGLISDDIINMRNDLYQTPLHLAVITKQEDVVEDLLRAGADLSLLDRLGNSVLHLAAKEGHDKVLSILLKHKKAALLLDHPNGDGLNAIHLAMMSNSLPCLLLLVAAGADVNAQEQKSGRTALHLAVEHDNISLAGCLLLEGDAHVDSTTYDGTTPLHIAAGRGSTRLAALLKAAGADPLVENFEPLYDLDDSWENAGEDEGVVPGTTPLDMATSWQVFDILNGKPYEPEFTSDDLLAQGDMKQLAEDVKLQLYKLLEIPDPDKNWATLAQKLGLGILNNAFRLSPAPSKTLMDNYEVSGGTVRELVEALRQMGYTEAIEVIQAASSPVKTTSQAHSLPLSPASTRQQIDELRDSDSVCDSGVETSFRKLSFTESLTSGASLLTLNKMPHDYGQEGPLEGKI
Sequence of Hypoxia-inducible factor 1-alpha (Homo sapiens) (Q16665 whole entry, looked up): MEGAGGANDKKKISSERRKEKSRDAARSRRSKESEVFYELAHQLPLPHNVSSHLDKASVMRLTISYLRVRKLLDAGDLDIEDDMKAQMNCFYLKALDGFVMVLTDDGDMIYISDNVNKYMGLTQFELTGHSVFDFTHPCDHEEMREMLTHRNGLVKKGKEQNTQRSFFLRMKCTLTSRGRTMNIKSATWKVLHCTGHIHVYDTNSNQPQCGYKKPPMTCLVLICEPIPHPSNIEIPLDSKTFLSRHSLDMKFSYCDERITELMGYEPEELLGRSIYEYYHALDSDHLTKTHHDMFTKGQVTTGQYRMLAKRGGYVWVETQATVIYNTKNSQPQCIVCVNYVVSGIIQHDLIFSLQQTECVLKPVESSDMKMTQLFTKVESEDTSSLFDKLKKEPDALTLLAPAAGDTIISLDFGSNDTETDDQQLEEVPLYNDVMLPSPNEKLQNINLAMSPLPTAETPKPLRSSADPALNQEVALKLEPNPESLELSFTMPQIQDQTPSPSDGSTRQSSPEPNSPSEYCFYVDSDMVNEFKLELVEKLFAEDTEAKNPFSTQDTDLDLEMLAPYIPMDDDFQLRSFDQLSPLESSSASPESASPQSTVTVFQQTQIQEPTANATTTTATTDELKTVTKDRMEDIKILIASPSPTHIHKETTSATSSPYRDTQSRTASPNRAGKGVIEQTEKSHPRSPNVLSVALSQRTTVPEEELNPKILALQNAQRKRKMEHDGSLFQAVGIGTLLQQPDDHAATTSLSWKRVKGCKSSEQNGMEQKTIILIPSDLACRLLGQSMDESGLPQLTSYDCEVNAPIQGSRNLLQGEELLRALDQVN

O=[N+]([O-])c1c(Cl)c(Cl)c(Cl)c(Cl)c1Cl
active: [4] 50 µM | [7] 9.92 µM | [10] 38.6 µM | [17] 50 µM | [18] 69.8 µM
inactive: all other assays above

CCC(C)(C)C(=O)OC1=C(c2ccc(Cl)cc2Cl)C(=O)OC12CCCCC2
active: [2] 50 µM | [4] 31.1 µM | [13] 40.8 µM
not listed: [8]
inactive: all other assays above

CC[C@H](C)[C@H]1O[C@]2(C=C[C@@H]1C)C[C@@H]1C[C@@H](C/C=C(\C)[C@@H](O[C@H]3C[C@H](OC)[C@@H](O[C@H]4C[C@H](OC)[C@@H](O)[C@H](C)O4)[C@H](C)O3)[C@@H](C)/C=C/C=C3\CO[C@@H]4[C@H](O)C(C)=C[C@@H](C(=O)O1)[C@]34O)O2 (tested in a mixture with another compound)
active: [1] 19 µM | [2] 16.2 µM | [4] 16 µM | [5] 13.6 µM | [6] 11.6 µM | [7] 18.6 µM | [9] 16.8 µM | [10] 7.94 µM | [11] 18.8 µM | [12] 13.8 µM | [13] 13.5 µM | [14] 7.42 µM | [15] 11.7 µM | [16] 13.9 µM | [17] 40.2 µM | [18] 49.3 µM | [20] 47.7 µM
inactive: [3] | [19]

CCCN(CCC)c1c([N+](=O)[O-])cc(C(F)(F)F)cc1[N+](=O)[O-]
not listed: [8]
inactive: all other assays above

ClC1C(Cl)C(Cl)C(Cl)C(Cl)C1Cl (configuration not stated)
active: [2] 25.4 µM | [4] 6.89 µM | [18] 4.25 µM and 27.6 µM
inactive: [1] | [2] | [3] | [5] | [6] | [7] | [9] | [10] | [11] | [12] | [13] | [14] | [15] | [16] | [17] | [19] | [20]
